Screening results deposited in PubChem by National Center for Advancing Translational Sciences (NCATS).
BRCA1 expr act = BRCA1 expression activation; 1.1% of 380,000 active; MCF7-BRCA1-FFLuc reporter, luminescence, 48 h; response scale: scaled: vehicle 0%, 10 µM genistein 100%; Potency, µM (top dose mostly 46.1 µM), for inactives: top-dose activation, most hits filed as activators; note: potency is the fitted concentration of half-maximal effect; nearly all actives have a fitted effect of over 80% in size
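MCF7-BRCA1-FFLuc cells, 2000/well in phenol-red-free MEM, attached 2 h then treated 48 h at 37 C. Luciferase luminescence read 15 min after reagent; normalized to genistein maximum activation (10microM) and DMSO, concentration-response fitted.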
ELG1 repair inh = blocks ELG1-dependent DNA repair in HEK293T cells | Potency, µM (titrated, usually from 46.1 µM), without a hit: at the top dose activity change, negative = inhibition, actives largely listed as inhibitors | HEK293T ELG1-luciferase reporter, luminescence, 16 h; DNA damage induced by 5-fluorouridine | 2.3% of 330,000 active; note: potency is the fitted concentration of half-maximal effect; % is set by controls: 0 for no effect and ±100 for the full control effect; nearly all actives have a fitted effect of over 55% in size
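DMSO vehicle served as the neutral condition. Each well held 2,000 cells given 5-fluorouridine plus compound; after 16 hr at 37 °C/5% CO2, ONE-Glo was added and luciferase measured 30 min later.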
p53 reactivation = mutant p53 re-activation in reporter cells | H1299 p53-A138V BP100-luciferase reporter, luminescence, 24 h | Potency, µM (top dose mostly 92.2 µM), inactives show at the top dose activity change, positive = activation, actives largely listed as activators | 0.063% of 320,000 active | AID 504706; note: potency is the fitted concentration of half-maximal effect; % of control where 0% means no effect; nearly all actives have a fitted effect of over 45% in size
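p53-null H1299 cells stably carrying temperature-sensitive p53-A138V and a BP100-luciferase reporter were pinned with compounds (4-point, 1:5 series) and held 24 hrs at 37 deg C. Luminescence was read 10 min after detection reagent.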
VP16 counter = inhibits Gal4-VP16 luciferase reporter, ROR gamma counter-screen; Drosophila S2 Gal4-VP16 UAS-luciferase, luminescence, 20 h; Potency, µM (highest dose often 53.6 µM), without a hit: at the top dose activity, negative = inhibition, hits mostly inhibitors; 3.5% of 310,000 active;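 note: Gal4-VP16 expression switched on by copper sulfate through the metallothionein promoter; potency is the fitted concentration of half-maximal effect; % is set by controls: 0 for no effect and ±100 for the full control effect; nearly all actives have a fitted effect of over 50% in size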
RORgamma inh = inhibitors of mouse ROR gamma transcriptional activity | P51450 | Drosophila S2 Gal4-RORgamma UAS-luciferase reporter, 20 h | Potency, µM (series often up to 53.6 µM), inactives show at the top dose activity change, negative = inhibition, actives largely listed as inhibitors | 5.4% of 310,000 active; note: potency is the fitted concentration of half-maximal effect; % is set by controls: 0 for no effect and ±100 for the full control effect; nearly all actives have a fitted effect of over 60% in size
Target sequence (P51450 whole entry, looked up, the tested form may be a part): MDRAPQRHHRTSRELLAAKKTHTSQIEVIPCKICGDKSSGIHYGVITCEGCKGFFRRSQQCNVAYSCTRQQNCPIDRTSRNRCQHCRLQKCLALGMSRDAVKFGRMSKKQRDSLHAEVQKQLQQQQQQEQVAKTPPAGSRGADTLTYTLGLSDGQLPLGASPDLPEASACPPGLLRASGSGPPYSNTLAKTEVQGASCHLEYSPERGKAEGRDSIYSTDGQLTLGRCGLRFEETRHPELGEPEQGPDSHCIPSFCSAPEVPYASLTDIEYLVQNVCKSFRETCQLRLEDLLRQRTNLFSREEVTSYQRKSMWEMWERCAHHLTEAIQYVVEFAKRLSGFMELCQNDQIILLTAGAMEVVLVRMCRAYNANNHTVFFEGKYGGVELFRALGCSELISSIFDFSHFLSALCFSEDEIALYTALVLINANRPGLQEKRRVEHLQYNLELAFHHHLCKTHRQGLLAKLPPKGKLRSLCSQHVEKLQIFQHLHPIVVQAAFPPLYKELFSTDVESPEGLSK
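Stable Schneider cell line, Gal4 DNA-binding domain fused to ROR gamma, UAS-luciferase. Cmpd 1 hr RT → CuSO4 700 uM final → 20 hr RT → luciferase reagent 10 min → luminescence.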
Giardia kill = Giardia lamblia killing; Giardia lamblia trophozoite viability; activity change, % at 7.66 µM, hits read low; 0.15% of 340,000 active; AID 540267; in the data active = activity change below about -80%; inconclusive = between about -30% and that limit;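 note: parasites exposed to compound for two days anaerobically before the ATP read; % is set by controls: 0 for no effect and ±100 for the full control effect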
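Each well holds 100 Giardia trophozoites and compound. After two days (48 hrs) at 37 deg C in anaerobic conditions, ATP is quantified by luminescence.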
* = called active by the depositor; ? = inconclusive; / = no result given; [ ] = remark or other dose. Most compounds without a hit are left out; they make up all but 7.6% or so of the library. Unless noted, calls come from the whole dose curve; as a rule, active = well fitted curve in the direction sought with a large enough effect; inconclusive = small, poorly fitted or top-dose-only effect, or another doubt; inactive = no such curve, though single readings can be large; an effect the other way counts as inactive or inconclusive.

SMILES | BRCA1 expr act | ELG1 repair inh | p53 reactivation | VP16 counter | RORgamma inh | Giardia kill
O=C(Nc1ccc2nc(-c3ccc(Br)o3)[nH]c2c1)c1ccco1 | 6.3µM* | -5% | 3% | 1% | 25% | -4
CC(=O)c1cccc(N2C(=O)C3C4CCC(C4=C(C)C)C3C2=O)c1 (centres undefined) | -3% | -6% | -25% | -17% | 1% | 5
Cc1cc(Cl)n2ncc(-c3ccccc3)c2n1 | ? | ? | 16% | ? | 16µM* | -1
Cc1cc(C)nc(N/N=C/c2ccccc2)n1 | 93% | 0% | 10% | 17% | ? | -15
Cc1ccc(N/N=C/c2ccncc2)cc1 | 6.3µM* | ? | ? | 30% | 33% | 39
O=S(=O)(c1ccc(N2CCN(Cc3ccc4c(c3)OCO4)CC2)nc1)N1CCOCC1 | / | ? | 0% | 1% | 21% | /
Cc1ccc2c(c1)-c1c(ssc1=S)C(C)(C)N2C(=O)CSC1=NCCS1 | 5% | 15% | 6% | -6% | ? | 5
CC1Oc2ccccc2C=C1/C=N/NC(=O)c1ccccc1O (centres undefined) | 62% | -8% | ? | ? | ? | -3
CCCCCCCCC[n+]1cccc2c3ccccc3ccc21 | -76% | ? | -25% | 2.5µM* | 8.9µM* | 2
CN1CCN(c2nc(-c3ccccn3)nc3ccccc23)CC1 | -68% | ? | -6% | -17% | -30% | 11
CCC(=O)c1ccccc1OCCCN1CCC(Cc2ccccc2)CC1 | -40% | -29% | / | / | / | 10
O=S(=O)(NC1c2cccc3cccc(c23)C1N1CCN(CCO)CC1)c1ccccc1 (centres undefined) | -31% | ? | -3% | -3% | -25% | 0
CCc1cccc(NC(=O)c2sc3nc4n(c(=O)c3c2C)CCC4)c1 | 13µM* | ? | 24% | -19% | 16% | 20
C/C(=N\NC(=O)c1nnn(-c2nonc2N)c1-c1cccs1)c1ccncc1 | -20% | 1% | -3% | 0% | -10% | -14
CCNC(=O)C1(C)CCCN(Cc2cccc3c(OC)cc(C(=O)OCC)cc23)C1 (centres undefined) | -1% | / | / | / | / | /
Cc1nc(SCC(=O)NC2CCCC2)c2oc3ccccc3c2n1 | 0% | / | / | / | / | /
CCCC(=O)Nc1ccc(C(=O)NNC(=S)NC(=O)c2cccs2)cc1 | -26% | ? | 0% | -22% | 10µM* | -15
CN=c1scc(-c2cccs2)n1/N=C/c1ccc(O)c(O)c1O | -14% | ? | / | 1.4µM* | 1.1µM* | -92*
COc1ccc(NC(=O)c2ccc(S(=O)(=O)N3CCCCCC3)cc2)c(OC)c1 | 6% | -11% | -8% | -5% | 15% | -28
COc1ccc(C(=O)/C=C/C(=O)N(CC(=O)NC2CCCCC2)Cc2ccc(F)cc2)c(O)c1 | -58% | ? | -12% | 7.1µM* | -12% | -9
COc1ccc(CNC(=O)c2ccc(CS(=O)Cc3ccc(Cl)cc3)o2)cc1 (centres undefined) | 0% | -6% | -3% | 12% | 14% | 5
Nc1ccc(Oc2ccc([N+](=O)[O-])cc2[N+](=O)[O-])cc1 | -15% | 29% | 13% | 3% | 8.9µM* | 2
COc1cccc(C(=O)Nc2cccc(SC)c2)c1 | 13µM* | ? | ? | 8% | ? | -5
O=C(N[C@H]1C/C=C\C[C@@H](CC(=O)N(CCO)Cc2ccccc2)C(=O)N[C@H](Cc2c[nH]c3ccccc23)COC1=O)OCC1c2ccccc2-c2ccccc21 | 0% | 21µM* | -1% | / | / | 0
CC(NS(=O)(=O)c1ccccc1[N+](=O)[O-])c1ccccn1 (centres undefined) | 0% | / | / | / | / | /
SMILES | BRCA1 expr act | ELG1 repair inh | p53 reactivation | VP16 counter | RORgamma inh | Giardia kill
Cc1sc2ncnc(NCC(O)c3ccccc3)c2c1C (centres undefined) | 33% | -3% | 23% | 16µM* | ? | 6
COc1ccccc1/C=C/C(=O)Oc1cccc2cccnc12 | -31% | -14% | -1% | 5.6µM* | 3.2µM* | -20
Cc1cc(N2CCCCC2)nc(SCC(=O)c2ccccc2)n1 | 10µM* | ? | ? | 20% | -7% | 2
O=C(NN=C1CCCCCC1)c1cc2ccccc2cc1O | -15% | 6% | 1% | ? | ? | -10
COc1ccc(NC(=O)c2cc(OC)c(OC)cc2OC)c(S(=O)(=O)N2CCOCC2)c1 | 5% | -8% | -4% | 1% | -1% | -3
COc1ccccc1-c1ccc2c(c1)C(C)(Cc1cccc(F)c1)C(=O)N2 (centres undefined) | -47% | / | / | / | / | /
O=C(NC(=O)N1CCN(c2ccccc2F)CC1)c1ccccc1 | -1% | 13% | 18% | -8% | 17% | -9
CC(=O)N(C(C)=O)c1ncnc2c1c(-c1ccc(Cl)cc1)nn2C(C)(C)C | -58% | -4% | -2% | -25% | 11µM* | -14
O=C(Nc1nc2ccccc2[nH]1)c1cccc(Br)c1 | ? | ? | ? | 5µM* | 2.2µM* | -18
O=C1c2ccccc2C(O)N1Cc1ccco1 (centres undefined) | -12% | 5% | 1% | 2% | 63% | ?
Cn1c(C(=O)N[C@@H](Cc2ccccc2)C(=O)NCCC(=O)O)cc2cc(Cl)ccc21 | -12% | -5% | -1% | 4% | -1% | 15
O=C(NCCN1C(=O)CCC1=O)c1ccncc1 | 12% | -3% | -1% | -2% | 5.6µM* | 8
CN(CC(=O)Nc1ccccc1Cl)C(=O)Cn1nnc(-c2ccc(F)cc2)n1 | 20% | -8% | -5% | / | / | 19
CC1=CC2=NC(=O)/C(=C\c3cccn3CCOc3cc(C)cc(C)c3)C(=N)N2O1 | -15% | 21µM* | 2% | ? | ? | -15
Cc1c(C(=O)Nc2nc3ccccc3[nH]2)oc2ccc(Br)cc12 | 1% | ? | 16% | 4.5µM* | 5.6µM* | -24
c1ccc(Oc2nc(N3CCOCC3)nc(N3CCOCC3)n2)cc1 | -7% | ? | -1% | 3% | -23% | -6
CCN(CC)S(=O)(=O)c1ccc2oc(C(=O)NCc3ccc(F)cc3)c(C)c2c1 | -69% | 12µM* | 0% | 5% | -1% | -4
C=CCN(CC=C)S(=O)(=O)c1ccc(NC(=S)NC(=O)c2ccc(-c3ccccc3)cc2)cc1 | -21% | ? | 0% | 2.5µM* | 1.4µM* | -17
COc1ccc(NC(=S)NCCc2ccc(F)cc2)c(OC)c1 | 0% | 0% | -6% | ? | ? | 13
CCOC(=O)[C@]12CCC=C1N(Cc1cccc3ccccc13)C(=O)[C@H](CC(=O)N1CCN(C(=O)c3ccco3)CC1)C2 | 5% | / | / | / | / | /
Cc1cc(C(=O)N/N=C/c2ccncc2)c2ccccc2n1 | 8% | -25% | -4% | -2% | -36% | -24
S=C1N(c2ccccc2)CN(C2CCCCC2)CN1c1ccccc1 | 1% | ? | 3% | 20µM* | 11µM* | 3
Cc1cc(C(=O)CN(Cc2ccc(F)cc2)S(=O)(=O)c2ccc3c(c2)OCCO3)c(C)n1C | -8%[1.84 µM] | ? | 22% | 2% | 1% | 4
